POLI inh – inhibitors of human DNA polymerase iota | Q9UNA4 | Pol iota fluorescent replication assay, 10 min | Potency, µM (titrated, usually from 115 µM), inactives show at the highest dose activity, negative = inhibition, actives largely listed as inhibitors | 1% of 390,000 active | AID 588590
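Pol iota at 10 nM preincubated 15 min with compounds at room temperature; reaction started with fluorescent substrate, 50 nM final. Fluorescence read kinetically at 0 and 10 min; buffer-only wells as negative control.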
POLK inh – blocks human DNA polymerase kappa activity; purified Pol kappa, fluorescent DNA synthesis assay, 10 min; AID 588579; 0.53% of 400,000 active; Q9UBT6; Potency, µM (highest dose often 107 µM), inactives show at the top dose activity, negative = inhibition, usual class: inhibitors; also: % is scaled to controls: 0 for no effect and ±100 for the full control effect
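50 nM final substrate added after 15 min RT preincubation of 10 nM Pol kappa with compound; fluorescence read at 0 and 10 min.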
FEN1 inhibitor – blocks human flap endonuclease 1. P39748. Recombinant FEN1 flap cleavage, fluorescence, 15 min. Potency, µM (series often up to 114 µM), for the others: at the highest dose activity change, negative = inhibition, hits mostly inhibitors. 0.35% of 390,000 active; also: % is scaled to controls: 0 for no effect and ±100 for the full control effect; nearly all actives have a fitted effect of over 65% in size
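FEN1 at 10 nM preincubated with compounds 15 min at room temperature, then flap DNA substrate added at 50 nM final. Signal read at 0 and 15 min; concentration-response fitted with four-parameter Hill equation.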
WRN inhibitor – WRN helicase (human) inhibition; Q14191; WRN helicase unwinding, fluorescent forked duplex, kinetic; Potency, µM (series often up to 114 µM), without a hit: at the highest dose activity change, negative = inhibition, most hits filed as inhibitors; 0.46% of 360,000 active; also: % is scaled to controls: 0 for no effect and ±100 for the full control effect; nearly all actives have a fitted effect of over 55% in size
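Primary qHTS, 1536-well format. 20 nM WRN + compound, 15 min RT; start with 100 nM forked fluorophore/quencher duplex, 2 mM ATP (final); kinetic read ex 525/em 598 nm.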
POLH inh – DNA polymerase eta (human) inhibition; Q9Y253; recombinant Pol eta, fluorescent DNA replication assay; Potency, µM (top dose mostly 114 µM), without a hit: at the highest dose activity change, negative = inhibition, hits mostly inhibitors; 1.2% of 390,000 active; AID 588591; also: % is scaled to controls: 0 for no effect and ±100 for the full control effect
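Pol eta at 10 nM preincubated with compounds 15 min at room temperature; reaction started with fluorescent substrate (50 nM final) and read kinetically at 0 and 10 min.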
POLB inh – DNA polymerase beta (human) inhibition. AID 485314. Pol beta primer extension/strand displacement, fluorescence kinetic. P06746. 1.3% of 340,000 active. Potency, µM (titrated, usually from 114 µM), for the others: top-dose activity change, negative = inhibition, actives largely listed as inhibitors; also: % is scaled to controls: 0 for no effect and ±100 for the full control effect
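10 nM enzyme + cpd, 15 min RT; start with substrate 50 nM final; read 0 min and after 10 min RT. Corrected, normalized data; 4-parameter Hill curve fit.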
Numbers without * were called inactive; ? = inconclusive; nt = not tested or not shown; ! = not confirmed by another sample; [ ] = another dose, or the depositor's remark. This is a sample that favours compounds with a hit; in the whole collection about 2.4% have one here. Calls follow the shape of the dose curve; as a rule, active = well fitted curve in the direction sought with a large enough effect; inconclusive = small, poorly fitted or top-dose-only effect, or another doubt; inactive = no such curve, though single readings can be large; an effect the other way counts as inactive or inconclusive. Potency is read from the fitted curve at half-maximal effect.

SMILES	POLI inh	POLK inh	FEN1 inhibitor	WRN inhibitor	POLH inh	POLB inh
Cc1ccc2c(c1)c1nnc(SCC(=O)Nc3cccc(Cl)c3C)nc1n2CC(=O)O	-1%	-16%	-13%	?	79µM*	22µM*
O=C(c1cc2nc(C3CC3)cc(C(F)F)n2n1)N1CCOCC1	?	79µM*	-4%	?	13µM*	50µM*
Cc1ccc(-c2nc(NC(=O)CSc3cc(C)c4ccccc4n3)ns2)cc1	-10%	-22%	?	-15%	?	8.9µM*
CCOC(=O)C1=C(c2ccccc2)N=c2s/c(=C\c3ccc(O)cc3)c(=O)n2C1c1cccs1 (configuration not stated)	45µM*	-29%	?	?	-12%	?
Cc1ccc(/C=C2/SC(=S)N(C3CCCCC3)C2=O)o1	36%	-2%	3%	13%	-15%	-18%
N#CCC(=O)NN	nt	-3%[19.4 µM]	nt	nt	nt	nt
Cc1csc(SCC(=O)Nc2sc3c(c2C#N)CCC3)n1	?	-29%	0%	-21%	?	20µM*
COc1c(OC2OC(C(=O)O)C(O)C(O)C2O)cc(O)c2c(=O)cc(-c3ccccc3)oc12 (configuration not stated)	-9%	-33%	?	-1%	-10%	19%
Cc1ccc(-c2ccc(C(=O)Nc3ccccc3)o2)c2ccccc12	-3%	-4%	-23%	-11%	-17%	14%
CS(=O)(=O)C1=NSC2=NC(=O)/C(=C\c3ccc(OC(=O)c4ccco4)c(Br)c3)C(=N)N21	?	-29%	?	?	50µM*	?
Cc1nnc(N/N=C/c2ccc(-c3ccccc3F)o2)n1N	3.5µM*	-20%	-8%	-9%[11.6 µM]	8%	?
Cc1cc(C)cc(Nc2cc(=O)n(C3CCCCC3)c(=O)[nH]2)c1	-3%	-13%	0%	-17%	?	45µM*
O=C(COc1ncnc2sccc12)N1CCN(C(=O)c2ccco2)CC1	20µM*	?	1%	?	?	40µM*
COc1cc(/C=C2/C(=O)NN(c3ccc(Cl)cc3)C2=O)cc(Br)c1O	?	-21%	14%	-23%	-13%	?
COc1cccc(/C=N/NC(=O)c2c(C)nc3ccc(Br)cn23)c1O	?	-10%	-6%	-11%	9%	79µM*
Cc1cc(=O)oc2cc(OCC(=O)N/N=C/c3ccccc3[N+](=O)[O-])ccc12	28µM*	?	?	?	?	32µM*
CC1(C)OC[C@@H]2O[C@@]3(C(=O)O)OC(C)(C)O[C@@H]3[C@@H]2O1	nt	6%[19.4 µM]	nt	nt	nt	nt
CCC(Sc1nnc2c(n1)[nH]c1ccccc12)C(=O)Nc1ccccc1OC (configuration not stated)	?	2%	0%	nt	-8%	?
COc1ccc(N(CC(=O)NCc2ccco2)S(=O)(=O)c2ccc(OC)c(OC)c2)cc1	98%	11%	-13%	5%	-12%	17%
CCCC(=O)NCCc1nc2ccccc2n1Cc1c(F)cccc1Cl	8%	-7%	17%	nt	-15%	-11%
NC(=O)CC1(c2ccccc2)CCCCC1	nt	nt	nt	-2%	-14%	nt
Cn1nccc1-c1ccc(C(=O)NCc2ccc(Cl)cc2)c2occc12	nt	nt	nt	-10%	nt	nt
Cc1ccc(S(=O)(=O)Nc2c(O)ccc3ccccc23)cc1	?	-11%	?	40µM*	-6%	nt
C[C@H](CO)N1C[C@H](C)[C@@H](CN(C)S(=O)(=O)c2cccc(C#N)c2)OCc2cn(nn2)CCCC1=O	nt	nt	nt	4%	-16%	nt
COc1[nH]c(/N=C/c2ccccc2)c(C#N)c1C#N	79µM*	?	50µM*!	-34%	-7%	89µM*
SMILES	POLI inh	POLK inh	FEN1 inhibitor	WRN inhibitor	POLH inh	POLB inh
O=C(c1ccccc1)N1CCN(C(=O)c2ccccc2)c2ccccc21	39%	-7%	8%	0%	-11%	nt
COc1cc(C(=S)N2CCCCC2)ccc1O	56µM*	-3%[60.1 µM]	-8%	-8%[57.1 µM]	4%	7%
CSc1ncc(C(=O)NCc2ccccc2)c(-c2ccccc2)n1	?	?	20%	nt	-14%	-2%
COC(=O)[C@@]12C[C@@H](CC(=O)NCCCN3CCCC3=O)C(=O)N(CCc3ccc(OC)c(OC)c3)C1=CCC(C)(C)C2	nt	nt	nt	-11%	nt	nt
NC(=NCc1ccc2c(c1)OCO2)NC(=O)c1ccccc1	-2%	-3%	-13%	?	79µM*	22%
O=C(O)[C@H]1Cc2ccccc2CN1S(=O)(=O)c1ccc(F)cc1	3%	-7%	-13%	-2%	-6%	-2%
Cc1cc(C)n(/N=C/c2ccco2)c(=O)c1C#N	?	-13%	-2%	-3%	-16%	40µM*
COc1ccc(OC)c(NC(=O)CSc2nc3[nH]c(=O)[nH]c(=O)c3s2)c1	?	-20%	?	-28%	50µM*	nt
O=C(Cc1ccc(S(=O)(=O)N2CCOCC2)s1)Nc1ccc2c(c1)CCC2	2%	-10%	-9%	-7%	?	-2%
O=C(Cn1ncc2c3ccccc3n(Cc3ccccc3F)c2c1=O)NC1CCCCCC1	18%	-19%	1%	nt	-17%	0%
Cc1c(NC(=O)c2ccc3nsnc3c2)cccc1[N+](=O)[O-]	25µM*	?	-16%	-2%	2%	15%
O=C(Nc1ccc(NC(=O)c2ccc(Cl)cc2Cl)cc1)c1ccc2c(c1)OCO2	37%	1%	4%	19%	-7%	60%
COc1ccc(-c2[nH]c(-c3ccccc3)nc2SCC(=O)NCc2ccco2)cc1OC	?	-24%	-10%	-17%	?	40µM*
CCC(CO)[n+]1c(C)cc(/C=C2\Sc3ccccc3N2Cc2ccccc2)cc1C (configuration not stated)	38%	-40%	50µM*	?	?	?
O=S(=O)(/N=S1\CC=CCN1S(=O)(=O)c1ccccc1)c1ccccc1 (configuration not stated)	28µM*	-8%	?	8.9µM*	-12%	nt

Source: PubChem
